# Assay outcomes deposited in PubChem BioAssay by several laboratories.
# Sampled rows, rich in hits. Any-hit rate of the full collection: about 4.1%.
# Mtb UGM inh = blocks M. tuberculosis UGM enzyme. P9WIQ1. purified UGM, fluorescence polarization probe displacement. inhibition, % at 10 µM. 320,000 compounds, 0.06% hits; in the data active = inhibition above about 10%, passing the limit was not always enough
# GDH-TPI counter-1 = inhibits GDH-TPI coupling enzymes, artifact for Mtb FBA screen | GDH-TPI coupled enzyme counterscreen, NADH absorbance | inhibition, % at 4.8 µM | 360,000 compounds, 1.2% hits; in the data active = inhibition above about 30%;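 note: 0% = DMSO wells and 100% = wells lacking the enzyme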
# RecA splice inh = inhibitors of M. tuberculosis RecA intein splicing; inhibition, % (concentration not given with the values); P9WHJ3; 290,000 compounds, 0.75% hits; cell-free RecA intein splicing, fluorescence; in the data active = inhibition above about 30%;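 note: 0% = vehicle wells and 100% = reference inhibitor control wells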
# Target sequence (P9WHJ3 whole entry, looked up, canonical isoform): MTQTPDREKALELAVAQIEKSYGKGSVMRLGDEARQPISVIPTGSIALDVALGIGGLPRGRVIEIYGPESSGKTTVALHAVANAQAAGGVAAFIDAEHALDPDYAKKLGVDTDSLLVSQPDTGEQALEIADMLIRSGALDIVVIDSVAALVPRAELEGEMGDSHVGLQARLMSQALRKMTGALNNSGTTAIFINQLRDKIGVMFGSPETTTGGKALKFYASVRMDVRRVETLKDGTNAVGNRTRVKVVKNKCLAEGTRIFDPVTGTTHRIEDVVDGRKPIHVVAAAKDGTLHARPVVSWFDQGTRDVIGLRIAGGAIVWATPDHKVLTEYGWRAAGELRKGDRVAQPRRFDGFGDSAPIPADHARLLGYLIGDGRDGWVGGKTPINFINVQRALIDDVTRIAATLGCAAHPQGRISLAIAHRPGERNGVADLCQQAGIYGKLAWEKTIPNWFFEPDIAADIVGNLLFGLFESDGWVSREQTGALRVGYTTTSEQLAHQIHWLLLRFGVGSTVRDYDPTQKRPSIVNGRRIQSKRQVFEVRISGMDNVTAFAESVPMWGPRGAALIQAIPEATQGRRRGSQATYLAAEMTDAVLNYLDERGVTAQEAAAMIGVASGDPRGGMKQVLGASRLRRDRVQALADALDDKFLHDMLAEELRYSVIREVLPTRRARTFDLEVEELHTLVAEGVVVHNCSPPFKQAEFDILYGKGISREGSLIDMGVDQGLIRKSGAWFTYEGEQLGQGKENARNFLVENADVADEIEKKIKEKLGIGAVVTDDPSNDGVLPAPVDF
# FBA Mtb inh = Mtb fructose-bisphosphate aldolase inhibition; P9WQA3; AID 588726; 360,000 compounds, 2.3% hits; inhibition, % at 1 µM; purified M. tuberculosis FBA, fluorescence read-out;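 note: 0% = vehicle and 100% = reference inhibitor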
# BH1578 lux ind = quorum light induction in luxS cqsA deficient V. cholerae. V. cholerae BH1578 lux reporter, luminescence, 6 h. activation, % at 18.7 µM. 350,000 compounds, 0.16% hits. AID 588436; in the data active = activation mostly above about 9.7%, no sharp cut-off
# Rv3671c inh = inhibitors of M. tuberculosis serine protease Rv3671c; inhibition, % at 5.96 µM; P9WHR9; AID 2606; 320,000 compounds, 0.048% hits; in the data active = inhibition above about 38%;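 note: extracellular domain of Rv3671c used as enzyme; 0% = enzyme with DMSO and 100% = no enzyme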
# Mtb FBA inh conf = Mtb FBA inhibition, confirmed | shares compounds with FBA Mtb inh | purified M. tuberculosis FBA, fluorescence read-out | inhibition, % at 1 µM | 5,600 compounds, 78% hits | AID 651616;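 note: 0% = vehicle wells and 100% = reference inhibitor wells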
# GDH-TPI counter-2 = counter-screen for M. tuberculosis FBA inhibitors: GDH-TPI coupled enzyme inhibition. inhibition, % at 1 µM. 5,600 compounds, 81% hits. GDH-TPI coupled enzyme counterscreen, fluorescence. shares compounds with FBA Mtb inh; in the data active = inhibition above about 10%
# GDH-TPI dose = counter-screen for M. tuberculosis FBA inhibitors: GDH-TPI dose response | shares compounds with FBA Mtb inh | GDH-TPI coupled enzyme assay, fluorescence, artifact counterscreen | IC50, µM | 170 compounds, 79% hits | AID 652145; call rule not given here
# Starred values were filed as active, the others as inactive; i = inactive; . = not tested or not shown; + = active, no number. Cut-off read from the data, not from the text of the source, unless noted: active = inhibition above about 27%; inactive = the rest.
SMILES,Mtb UGM inh,GDH-TPI counter-1,RecA splice inh,FBA Mtb inh,BH1578 lux ind,Rv3671c inh,Mtb FBA inh conf,GDH-TPI counter-2,others
O=c1cc(C(F)(F)F)nc(SC/C=C/c2ccccc2)[nH]1,0,-9,7,-8,2,-1,.,.,
CCOC(=O)C1(C)CCCN1C(=O)c1cccc(F)c1 (stereo unspecified),.,-6,.,-5,0,.,.,.,
COc1ccc(NS(=O)(=O)c2cc(C(=O)NNC(=O)c3ccncc3)ccc2OC)c(OC)c1,-2,21,.,-3,0,-6,.,.,
COc1ccc(C(=O)Nc2ccccc2C(=O)NC2CC2)c(OC)c1OC,.,-8,.,-1,0,.,.,.,
CCC(=O)Nc1c(C#N)c2nc3ccccc3nc2n1-c1ccccc1C,-1,9,-108,36*,i,-7,76*,64*,
CCN(CC)CCCNC(=O)c1cc2c(Cl)nc3ccccc3c2s1,-1,9,0,2,0,-5,.,.,
O=C(Nc1ccccc1C(=O)O)c1ccccc1,5,1,-1,7,i,-25,.,.,
CCCN(CC(=O)Nc1cc(Cl)ccc1Cl)C(=O)/C=C/c1cc(OC)ccc1OC,0,5,.,39*,i,-26,+,+,
Cn1c(=O)c(=O)n(C)c2cc(S(=O)(=O)N3CCOCC3)ccc21,-1,1,5,5,0,4,.,.,
CC(=O)Cn1c2ccccc2n2nc(CCC(=O)O)c(=O)nc12,2,4,2,26,0,-5,.,.,
CCN(CC)CCCNC(=O)c1cc2c(=O)n(CC)c3ccccc3c2s1,5,9,-1,72*,i,-3,+,+,
C#CCn1c(=NC(=O)c2ccccc2[N+](=O)[O-])sc2cc(S(C)(=O)=O)ccc21,2,11,-5,3,0,-44,.,.,
Cc1nn(-c2ccccc2)c2sc(C(=O)OC3CCOC3=O)cc12 (stereo unspecified),4,3,-2,56*,-6,-1,31*,20*,
CC(Oc1ccc(Cl)cc1)c1ccc(C#N)c(=O)[nH]1 (stereo unspecified),2,22,-1,34*,i,5,123*,97*,
CC(C)Cc1nc2oc3c(NCC4CCCO4)ncnc3c2c2c1CCC2 (stereo unspecified),0,-5,3,8,4,1,.,.,
CC(C)NC(=O)N(C)C[C@H]1Oc2c(NC(=O)c3ccc(-c4nccs4)cc3)cccc2C(=O)N([C@@H](C)CO)C[C@H]1C,-3,12,.,2,i,3,.,.,
C=CCNC(=O)/C(=C\c1ccco1)NC(=O)c1ccco1,1,14,-5,59*,-1,1,81*,72*,
CCc1nc(Nc2ccncc2)c2oc3ccccc3c2n1,-4,40*,0,57*,i,4,49*,41*,
CCn1nnnc1SCC(=O)N1CCOCC1,1,2,1,89*,7,-8,+,+,
COc1cc(C(=O)Nc2cccc(-c3nncn3C)c2)cc(OC)c1OC,3,8,1,-1,i,-2,.,.,
CCOC(=O)C1=C(C)OC(N)=C(C#N)C1c1cc(OC)c2c(c1)OCO2 (stereo unspecified),1,15,-3,0,0,4,.,.,
COc1ccccc1C(=O)Nc1ccc2c3c(cccc13)CC2,-1,2,-1,3,0,-2,.,.,
COC(CNC(=O)c1cnn2c(C)c(Cc3ccccc3)c(C)nc12)OC,0,10,-4,78*,1,-3,2,-4,
CCOC(=O)c1cnc2sc3c(n2c1=O)CCCC3,4,23,.,108*,i,-12,53*,45*,
COc1ccc(-c2nc(CCl)cs2)cc1OC,-2,6,1,72*,0,-5,91*,81*,
SMILES,Mtb UGM inh,GDH-TPI counter-1,RecA splice inh,FBA Mtb inh,BH1578 lux ind,Rv3671c inh,Mtb FBA inh conf,GDH-TPI counter-2,others
CCOc1cc2c(C#N)c(N3CCCCC3)nc(N)c2c(N)n1,0,7,-2,28*,i,3,84*,53*,
COc1ccccc1/C=C/C=N/n1c(-c2ccc(C)cc2)n[nH]c1=S,0,16,-3,0,0,2,.,.,
CC(=O)c1ccc2c(c1)N(Cc1ccccc1)C(=O)C(C)S2 (stereo unspecified),.,-11,.,0,i,.,.,.,
COC(=O)CSc1nc2nc(-c3cccs3)cc(C(F)(F)F)c2c(=O)[nH]1,2,-4,-1,7,i,-1,.,.,
O=C(c1ccco1)N1CCN(C(=O)c2cccn3c(=O)c4c5c(sc4nc23)CCCC5)CC1,.,28,.,34*,-1,.,189*,145*,
NC(=O)c1c(NC(=O)C(=O)N2CCOCC2)sc2c1CCC2,-1,20,-5,33*,i,-4,117*,89*,
CN(C(=O)CCc1ccccc1)c1nnc(-c2ccncc2)s1,1,1,2,6,0,-11,.,.,
CCOc1ccccc1NC(=O)COC(=O)c1c[nH]c2ccccc12,.,10,.,24,i,.,.,.,
Cc1ccnc(NC(=O)c2cc(S(=O)(=O)N3CCCCC3)ccc2Cl)c1,2,9,3,38*,0,3,92*,84*,
COc1cccc(CCNC(=O)c2ccc(OC)c(OC3CCN(C(C)C)CC3)c2)c1,-3,-6,0,-2,0,6,.,.,
CC(OC(=O)CSc1ccc(F)cc1)C(=O)NC1(C#N)CCCCC1 (stereo unspecified),-1,1,1,-1,i,-7,.,.,
CCc1ccc2c(c1)NC(=O)C2(C)Cc1ccccc1Cl (stereo unspecified),.,6,.,-1,i,.,.,.,
S=c1[nH]nc(Cc2cccs2)n1-c1ccccc1Cl,0,7,2,2,0,6,.,.,
CCc1cc(=O)oc2cc(C)cc(OC(C)C(=O)NCC(O)c3ccccc3)c12 (stereo unspecified),1,-7,-4,59*,i,9,+,+,
CN(C)c1ccc(/C=C2\CCC/C(=C\c3ccccc3)C2=O)cc1,0,-14,-1,-10,0,-23,.,.,
CC1(C)C=Cc2cc3ccc(=O)oc3cc2O1,3,5,-9,48*,-1,1,25,8,GDH-TPI dose=5.7*
